Source: PubChem BioAssay AID488922 (Johns Hopkins Ion Channel Center, 2010)
Out of some 310,000 compounds screened, about 3,800 (1.2%) were called active.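 Rule for the calls: active = ratio B-score over 3 SD below the library mean, with starting fluorescence within 5 SD of its mean; inactive = the rest, inconclusive results apart.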 The list comes from a sample in which actives are over-represented; it also holds similar structures and randomly drawn compounds.

Target: Potassium channel subfamily K member 9 (Homo sapiens) (UniProt Q9NPC2)
Assay: blockers of human TASK-3 (KCNK9) channel – HEK293 cells, thallium flux, primary screen (AID 488922);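 for B-score: negative B-score means less thallium flux so channel inhibition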
Settings: HEK293 KCNK9, FluxOR thallium flux fluorescence, at 10 µM; active compounds read low

Chain of Potassium channel subfamily K member 9 (Homo sapiens) (Q9NPC2 whole entry, looked up): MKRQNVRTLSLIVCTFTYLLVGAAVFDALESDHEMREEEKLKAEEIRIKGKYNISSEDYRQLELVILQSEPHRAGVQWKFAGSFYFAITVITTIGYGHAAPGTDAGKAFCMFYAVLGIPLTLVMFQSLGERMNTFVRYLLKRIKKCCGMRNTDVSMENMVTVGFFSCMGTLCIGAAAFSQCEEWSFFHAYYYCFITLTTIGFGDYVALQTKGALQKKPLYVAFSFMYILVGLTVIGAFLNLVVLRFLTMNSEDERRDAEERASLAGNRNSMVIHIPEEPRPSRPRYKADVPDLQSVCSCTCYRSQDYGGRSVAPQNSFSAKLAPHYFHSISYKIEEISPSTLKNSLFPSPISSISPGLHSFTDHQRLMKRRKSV

| SMILES | B-score |
| --- | --- |
| Cc1nn(Cc2ccccc2Cl)c(C)c1NC(=O)Cn1nc([N+](=O)[O-])c(Cl)c1C | inactive |
| Cc1ccc(O)c(CNc2nc3ccccc3n2C)c1 | inactive |
| CCC(C)c1ccc(NC(=S)N2CCCC2)cc1 (configuration not stated) | inactive |
| Cc1ccc(S(=O)(=O)Cc2cc(-c3ccc(Cl)cc3)no2)cc1 | inactive |
| COc1ccc(OC)c(C(=O)c2coc3ccc(OC)cc23)c1 | -15 (active) |
| COc1ccc2[nH]c(C)c(CCN(Cc3cccs3)C(=S)Nc3ccccc3OC)c2c1 | inactive |
| Cc1ccc(CCNC(=O)C2CCN(S(=O)(=O)N3CCCC3)CC2)cc1 | inactive |
| CCOc1ccc(C2c3[nH]c4ccccc4c3CCN2Cc2cn(CC)nc2C)cc1 (configuration not stated) | inactive |
| Cc1cc(C)cc(NC(=O)C2CCCN(S(=O)(=O)c3ccc4[nH]c(=O)ccc4c3)C2)c1 (configuration not stated) | inactive |
| CCOc1ccc(CN(Cc2ccco2)S(=O)(=O)c2ccc(-n3cnnn3)c(OC)c2)cc1 | inactive |
| CC1=C(N2CCN(c3ncccn3)CC2)CCC1=O | inactive |
| CCCn1c(=N)n(CC(=O)c2ccc(Cl)c(Cl)c2)c2ccccc21 | -7.8 (active) |
| CC(=O)Nc1ccc(S(=O)(=O)NC(C)C(=O)OCC(=O)NC2CCCC2)cc1 (configuration not stated) | inactive |
| Cc1ccc(NC(=O)CN2CCCCC2)c2c1CC(C)(C)O2 | inactive |
| CCOc1ccc(OCC(=O)Nc2c3c(nn2C(C)(C)C)CS(=O)(=O)C3)cc1 | inactive |
| COc1ccc(C(=O)Nc2ccccc2C(=O)N/N=C/c2ccccc2OC)cc1 | -13.5 (active) |
| CCC(C)NC(=O)c1nn(C)c(=O)c2ccccc12 (configuration not stated) | inactive |
| N/C(Cc1ccc([N+](=O)[O-])cc1)=N\OC(=O)COc1ccc2ccccc2c1 | -7.84 (active) |
| CN(C)c1ccc(C(CNC(=O)c2ccc(F)cc2)c2c[nH]c3ccccc23)cc1 (configuration not stated) | -13 (active) |
| O=C(Nn1c(-c2ccc(Cl)cc2)nc2ccccc2c1=O)c1cccnc1Cl | inactive |
| O=C(Nc1ccc2c(c1)OCCO2)c1ccoc1 | inactive |
| N#Cc1nc(Cc2cccc3ccccc23)oc1NCc1ccc2c(c1)OCO2 | -11.2 (active) |
| CC(OC(=O)c1ccc(NS(=O)(=O)c2ccc3[nH]c(=O)[nH]c3c2)cc1)C(=O)Nc1cccc(Cl)c1Cl (configuration not stated) | inactive |

| SMILES | B-score |
| --- | --- |
| N#CCOc1ccc(C2=NO[C@@H]3[C@@H]4C[C@@H]([C@H]5C(=O)N(c6ccc7c(c6)OCO7)C(=O)[C@@H]45)[C@H]23)cc1 | inactive |
| O=C(COC(=O)c1c2c(nc3ccccc13)CCCC2)c1ccc(Br)s1 | -9.29 (active) |
| CC(=O)Nc1ccc(OCCC[n+]2cccc(C(=O)[O-])c2)cc1 | inactive |
| COc1ccc(CCNC(=O)c2ccccc2OCc2ccccc2)cc1 | -8.98 (active) |
| O=C(NCC(=O)N1CCCC(C(F)(F)F)C1)c1ccccc1F (configuration not stated) | inactive |
| NC(=O)c1c(NC(=O)c2ccccc2)sc2c1CCCC2 | inactive |
| COC(=O)COc1ccc2c(=O)c(Oc3ccccc3Br)coc2c1 | inactive |
| CC(C)(C)n1nnnc1C(c1ccc2ncccc2c1)N1CCSCC1 (configuration not stated) | inactive |
| O=C(Nc1ccccc1)c1ccco1 | inactive |
| Cc1ccc(OCCNC(=O)CN2C(=O)NC3(CCCC3)C2=O)cc1 | inactive |
| Cc1ccc(C(C[N+](=O)[O-])c2c(C)cc3ccccn23)cc1 (configuration not stated) | inactive |
| COc1cccc(CNS(=O)(=O)c2ccc3c(c2)N(C(C)=O)CCS3)c1 | inactive |
| CCCCn1c(N)c(N(CCOC)C(=O)c2cccc(S(=O)(=O)N(C)c3ccccc3)c2)c(=O)[nH]c1=O | inactive |
| Cc1cccc(N2CCN(C(c3ccccc3)c3nnnn3CC3CCCO3)CC2)c1C (configuration not stated) | inactive |
| O=C(Nc1ccc(Br)c2cccnc12)c1ccc(Cn2cc([N+](=O)[O-])cn2)o1 | -12.7 (active) |
| O=C(CCNC(=O)c1ccc(Br)cc1)Nc1cccc(S(=O)(=O)N2CCCCC2)c1 | inactive |
| O=C(Cc1ccc(S(=O)(=O)N2CCCC2)s1)NC1CCCCCC1 | inactive |
| O=C(N/N=C/c1c[nH]c2ccccc12)c1cc2ccccc2o1 | inactive |
| COc1ccc(Nc2ncnc3sc(-c4ccccc4)cc23)c(OC)c1 | -9.69 (active) |
| Fc1cccc(Cl)c1CSc1ccc(-c2ccco2)nn1 | -14.1 (active) |
| Cc1cccc(C)c1NC(=O)c1ccc(CN2CCc3ccccc3C2)cc1 | inactive |
| O=C1c2ccccc2S(=O)(=O)N1Cc1c(F)cccc1Cl | inactive |
| O=C(N/C(=C\c1ccc([N+](=O)[O-])cc1)C(=O)N1CCCCC1)c1ccco1 | inactive |

| SMILES | B-score |
| --- | --- |
| CC(C)(C)Oc1ncc(Br)c(OC(C)(C)C)n1 | inactive |
| O=C(CCSCCc1ccccn1)Nc1nccs1 | inactive |
| Cc1cc2ccccn2c1C(=O)c1cccc(F)c1 | -13.4 (active) |
| COc1ccc(N(CCC#N)S(=O)(=O)c2ccc(Cl)cc2)cc1 | inactive |
| Cc1ccc(CN(Cc2cccnc2)C(=S)Nc2cc(Cl)ccc2C)cc1 | -7.5 (active) |
| COc1cc(-c2n[nH]c(=S)n2Cc2ccccc2)cc(OC)c1OC | inactive |
| Cc1ccc(S(=O)(=O)N2CCC(C(=O)NCCC3=CCCCC3)CC2)cc1C | inactive |
| COCCCn1c(SCC(=O)Nc2oc(C)c3c(C)n[nH]c(=O)c23)nc2sc3c(c2c1=O)CCC3 | inactive |
| COc1cc(CCC(=O)N2CCN(c3ccccc3Cl)CC2)cc(OC)c1OC | inactive |
| CC1=C(C(=O)OCc2ccccc2)C(c2ccco2)n2ncnc2N1 (configuration not stated) | inactive |
| S=c1nc2ccccc2c2nc(-c3cccnc3)[nH]n12 | inactive |
| Cn1ccs/c1=N\S(=O)(=O)c1ccc(C(C)(C)C)cc1 | inactive |
| COc1cc(C(=O)NCc2cc3cc(Cl)ccc3n2C)cc(OC)c1OC | inactive |
| N/C(=N\OC(=O)COc1ccc([N+](=O)[O-])cc1)c1ccc(Br)cc1 | inactive |
| COc1ccc2occ(C(=O)c3ccc(N=C(C)N(C)C)cc3)c2c1 | inactive |
| Cn1nc(-c2ccccc2)c(-c2nc(-c3ccc(Cl)cc3)no2)c1Cl | -7.35 (active) |
| O=C(CSc1ncn[nH]1)Nc1nc(-c2cccc([N+](=O)[O-])c2)cs1 | inactive |
| Cc1cc(C)n(CCNS(=O)(=O)c2ccc(Cl)cc2)n1 | inactive |
| CS(=O)(=O)N(CC(=O)Nc1ccc(Cl)c(Cl)c1)C1CCCCC1 | -7.01 (active) |
| Cc1ccc(S(=O)(=O)/N=C(/NC(=S)Nc2c(C)n(C)n(-c3ccccc3)c2=O)c2ccccc2)cc1 | inactive |
| COc1cc(C(=O)NCC(=O)N2CC=C(c3ccccc3)CC2)cc(OC)c1OC | inactive |
